CD40 NFkB inh: CD40 pathway inhibition in BL2 cells | BL2 NF-kB luciferase reporter, CD40L-induced, 4 h | 83,000 tested, 0.94% active | inhibition, % at 10 µM;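 active = mean inhibition of at least 50% with a set share of replicates also reaching that level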;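 note: 0% = neutral control wells and 100% = IKK inhibitor VII at 50 µM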
Numbers without * were called inactive; + = active, no number; [ ] = remark or other dose. This is one part of a sample in which hits are shown more often than they occur.

SMILES	CD40 NFkB inh
O=C(C1CCC1)N1C[C@H]2[C@@H](c3ccccc31)[C@H](CO)N2S(=O)(=O)c1ccccc1	0.7[25 µM]
CC(=O)N(C)C[C@@H]1Oc2c(NS(C)(=O)=O)cccc2C(=O)N(C)C[C@@H]1C	3.4
CC(C)NC(=O)N1[C@@H](CO)[C@H](c2ccccc2)[C@@H]1CNC(=O)CN(C)C	17.2
COc1cccc(C#Cc2ccc([C@H]3[C@@H](CO)N(C(=O)C4CCCCC4)[C@H]3C#N)cc2)c1	43.9[25 µM]
CN(C)c1ccc(NC(=O)c2cnsn2)cc1	65.4*
C[C@H](CO)N1C[C@H](C)[C@H](CN(C)CC2CCCCC2)Oc2ccc(NC(=O)Nc3ccc(C(F)(F)F)cc3)cc2C1=O	69.0*
CC(=O)Nc1cccc2c1O[C@H](CN(C)C(C)=O)[C@H](C)CN(C)C2=O	4.5
CN1CCN(Cc2nc3c(c(=O)n(C)c(=O)n3C)n2CCCc2ccccc2)CC1	2.6
COc1ccc(-c2cc(C(=O)N3CC(C)CC(C)C3)c3ccccc3n2)cc1 (configuration not stated)	-13.2
CC1(C)CC(NS(=O)(=O)c2cccc3ccccc23)CC(C)(C)N1	5.7
O=C(Nc1ccc(N2CCOCC2)cc1)c1cnccn1	81.3*
CNS(=O)(=O)c1ccc(C)cc1	5.8
C[C@H](CO)N1C[C@H](C)[C@H](CN(C)C(=O)C2CCOCC2)Oc2ncc(C#CCc3ccccc3)cc2C1=O	63.5*[25 µM]
O=C(c1cc(-c2cccs2)on1)N1CCc2ccccc2C1	-18.4
O=C(NC1CC1)c1cccc(NC(=O)c2cn3ccccc3n2)c1	-90.0
COc1ccc(C(=O)Nc2ccc3c(c2)C(=O)N(C)[C@@H]2CC[C@H](CC(=O)NCC4CC4)O[C@H]2CO3)cc1	-18.2[25 µM]
COc1ccccc1NC(=S)NN=C(C)c1ccccn1	90.3*
O=C(NC1CCCC1)N1CC(=O)N2[C@H](C1)[C@H](c1ccc(-c3cccc(F)c3)cc1)[C@@H]2CO	4.9
O=C(Nc1ccccn1)c1ccc(C(=O)c2ccccc2)cc1	-13.0
Cc1ccc(NC(=S)NNC(=S)Nc2ccc(C)cc2)cc1	-42.4
Cc1noc(C)c1S(=O)(=O)N(C)C[C@H]1OCc2ccccc2-c2c(n(C)c3ccccc23)C(=O)N([C@H](C)CO)C[C@H]1C	50.8*[25 µM]
C[C@@H]1CC(=O)N[C@@H](c2ccccc2)C/C=C\C[C@H](c2ccc3c(c2)OCO3)NC1=O	-6.2[25 µM]
Cc1nc(N2CCN(C(=O)c3ccco3)CC2)c(C#N)c2c1CCCC2	-7.3
C[C@@H]1CN([C@H](C)CO)C(=O)c2cccc(NS(=O)(=O)c3ccc(Cl)cc3)c2O[C@@H]1CN(C)Cc1ccc(C(=O)Nc2ccccc2N)cc1	+[25 µM]
O=C(NC1=NCCS1)c1ccc(OCC2CCCO2)cc1 (configuration not stated)	5.6
SMILES	CD40 NFkB inh
Cc1ccccc1C(=O)Nc1c(C(=O)N(CCN(C)C)Cc2ccco2)oc2ccccc12	18.0
OC(CNc1ccnc2cc(Cl)ccc12)CNC1CCCCC1 (configuration not stated)	-7.6
O=c1oc(-c2cccnc2)nc2ccccc12	-4.5
O=C(Nc1ccccc1)NC1CC(C(=O)O)Nc2cc(Cl)cc(Cl)c21 (configuration not stated)	4.4[25 µM]
CCCn1c(NC(=O)c2cccc(S(=O)(=O)N3CCCC3)c2)nc2ccccc21	89.6*
CN(CC(=O)Nc1ccccc1Cl)C(=O)COC(=O)c1cccs1	13.1
O=C1[C@@H](Cc2ccc(F)cc2)CCn2cc(nn2)COC[C@H]2CCCN12	-8.9[25 µM]
COc1ccccc1NC(=O)N1C[C@@H]2N[C@H](C1)C2c1ccc(-c2ccc(C#N)cc2)cc1 (some centres not stated)	13.2
COCC(C)n1c(C)cc(C(=O)COC(=O)c2cccn2C)c1C (configuration not stated)	52.0*
COCc1cc(CN2CCCC2)c(O)c2ncccc12	9.7
CC(=O)Nc1ccc(Br)c(Cl)c1	3.0
COc1cccc(NC(=O)C[C@H]2CC[C@H]3[C@@H](COc4ccc(NC(=O)C5CCC5)cc4C(=O)N3C)O2)c1	-2.5
COC(=O)Nc1nc2ccc(Br)cc2s1	-9.4
c1ccc2sc(-c3ccc4c(c3)OCO4)nc2c1	53.4*
O=C(N/N=C/c1cccnc1)c1ccc2c(c1)OCO2	-32.6
CCOC(=O)c1c(-c2ccc(C)o2)csc1N	3.4
COc1ccc(-c2ccc3c(c2)[C@@H]2[C@@H](CCN2C(=O)C2CCOCC2)[C@@H](CO)N3C)cc1	-36.5[25 µM]
N#C[C@@H]1[C@H](c2ccc(C#Cc3ccccc3F)cc2)[C@@H](CO)N1C(=O)C1CC1	85.5*[25 µM]
Cc1ccc(S(=O)(=O)N2[C@@H]3CNC[C@H]2C3c2ccc(/C=C/c3ccccc3)cc2)cc1 (some centres not stated)	-15.1[25 µM]
C[C@H](CO)N1C[C@H](C)[C@@H](CN(C)C(=O)[C@H]2CCCN2C)OCc2ccccc2-c2c(n(C)c3ccccc23)C1=O	-5.3[25 µM]
C[C@H]1CN(C)C(=O)c2cccc(N)c2O[C@H]1CN(C)S(C)(=O)=O	-6.4
COc1ccc(C(=O)C23CC4CC(C2)CC(C(=O)c2ccc(OC)cc2)(C4)C3)cc1	9.0
CC(C)NC(=O)N(C)C[C@@H]1Oc2ccccc2C(=O)N(C)C[C@@H]1C	-4.1
Cc1ccc(CONC(=O)c2ccc([N+](=O)[O-])cc2)cc1	-21.3
CCCn1c(C)cc(C(=O)Cn2nnc3ccccc3c2=O)c1C	23.6
SMILES	CD40 NFkB inh
COCC(=O)N1[C@@H]2Cn3c(ccc(-c4ccccc4)c3=O)[C@H]1[C@@H](C(=O)NCc1ccccn1)[C@@H]2CO	0.9[25 µM]
C[C@H]1CN(C)C(=O)c2ccccc2O[C@@H]1CN(C)S(C)(=O)=O	9.5
N#C[C@@H]1[C@@H](c2ccc(C#Cc3cccc(F)c3)cc2)[C@@H](CO)N1C(=O)C1CC1	3.3
COCC(=O)N1[C@H](CO)[C@H](c2ccccc2-c2cccc(F)c2)[C@@H]1C#N	-16.6[25 µM]
COc1ccc(-c2cc(C(=O)N3CCCC3)c3ccccc3n2)cc1	-56.7
CNC(=O)Nc1ccc(S(N)(=O)=O)cc1	9.8
COc1ccc(NC(=O)CN(C)C(=O)c2cc(-c3ccco3)nc3ccccc23)cc1	-6.4
CO[C@H](CN(C)S(=O)(=O)c1ccc(Cl)cc1)[C@@H](C)CN(Cc1ccccc1Cl)[C@@H](C)CO	11.4
CCCC(=O)Nc1cc(-c2nn(C)c(=O)c3ccccc23)ccc1N1CCCCC1	1.2
Cc1cccc(S(=O)(=O)N(C)C[C@H]2OCc3ccccc3-c3c(n(C)c4ccccc34)C(=O)N([C@H](C)CO)C[C@@H]2C)c1	9.0
CO[C@@H]1CN(C)C(=O)c2ccc(NC(=O)NC3CCCCC3)cc2OC[C@@H](C)N(CC2CC2)C[C@H]1C	6.5
CCC(=O)N1Cc2cc(C(=O)N3CCCCC3)nc(-c3cccc(-c4cccnc4)c3)c2[C@H]1CCO	1.1[25 µM]
c1ccc2nc(-c3nc4ccccc4o3)ccc2c1	81.8*
O=C(NCCCN1CCOCC1)c1cc(-c2ccccc2)nc2ccccc12	0.5
O=C(COc1cccnc1[N+](=O)[O-])c1ccc(Cl)s1	92.2*
CC(=O)Nc1ccccc1OCC(=O)c1cc(C)n(Cc2cccs2)c1C	13.7
COc1ccc(NC(=O)N(C)C[C@H]2Oc3ccc(NS(=O)(=O)c4ccc(F)cc4)cc3C(=O)N([C@@H](C)CO)C[C@H]2C)cc1	0.4
C[C@H]1CN([C@@H](C)CO)C(=O)c2c(c3ccccc3n2C)-c2ccccc2CO[C@H]1CN(C)S(=O)(=O)c1ccc([N+](=O)[O-])cc1	72.7*[25 µM]
C[C@@H]1CN([C@H](C)CO)C(=O)c2cccc(NC(=O)Nc3ccccc3)c2O[C@H]1CN(C)C(=O)Nc1ccccc1	-8.8

Screening results: PubChem BioAssay, Broad Institute
